SNCA expr inhib: reduces expression of the alpha-synuclein gene; HEK-293 SNCA-luciferase knock-in, luminescence, 24 h; Potency, µM (titrated, usually from 57.2 µM), without a hit: at the highest dose activity change, negative = inhibition, actives largely listed as inhibitors; actives 0.17% (n = 140,000);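 note: potency is the fitted concentration of half-maximal effect; plate controls were DMSO cells for no effect and cell-free wells for full effect; nearly all actives have a fitted effect of over 45% in size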
HEK293 viab: counter-screen for SNCA expression inhibitors: cell viability; HEK-293-SNCA-luc viability, GF-AFC fluorescence, 24 h; Potency, µM (titrated, usually from 57.1 µM), for the others: at the highest dose activity change, negative = cytotoxicity, actives largely listed as cytotoxic; actives 0.12% (n = 150,000);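 note: potency is the fitted concentration of half-maximal effect; 0% = DMSO-treated cells and -100% = medium-only wells without cells; nearly all actives have a fitted effect of over 30% in size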
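HEK-293-SNCA-luc cells (1500/well) plated 24 h, then exposed 24 h to a dilution series; GF-AFC added 30 min at 37C, fluorescence 405/540 nm; normalised to medium-only and DMSO wells, Hill fit.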
GPT2 inh: blocks human glutamate pyruvate transaminase 2 | Q8TD30 | Recombinant GPT2, coupled pyruvate oxidase/HRP Amplex Red fluorescence | Potency, µM (series often up to 57.7 µM), without a hit: top-dose activity change, negative = inhibition, most hits filed as inhibitors | actives 0.25% (n = 100,000); note: potency is the fitted concentration of half-maximal effect; nearly all actives have a fitted effect of over 60% in size
Target sequence (Q8TD30 whole entry, looked up): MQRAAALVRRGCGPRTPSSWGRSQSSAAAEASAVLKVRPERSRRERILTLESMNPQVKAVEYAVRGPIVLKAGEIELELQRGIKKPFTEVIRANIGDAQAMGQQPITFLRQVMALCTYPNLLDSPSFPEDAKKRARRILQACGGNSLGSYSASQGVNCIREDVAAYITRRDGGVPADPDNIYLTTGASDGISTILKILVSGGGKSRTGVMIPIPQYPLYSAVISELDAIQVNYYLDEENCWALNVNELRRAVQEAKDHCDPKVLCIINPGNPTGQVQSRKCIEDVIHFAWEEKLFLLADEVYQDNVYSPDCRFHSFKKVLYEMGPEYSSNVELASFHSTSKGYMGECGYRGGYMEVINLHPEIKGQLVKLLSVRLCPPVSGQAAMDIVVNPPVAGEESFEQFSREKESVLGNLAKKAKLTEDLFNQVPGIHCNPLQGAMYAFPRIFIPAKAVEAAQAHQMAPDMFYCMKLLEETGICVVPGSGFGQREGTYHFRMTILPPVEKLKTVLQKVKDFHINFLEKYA
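Fluorescence of coupled pyruvate oxidase/HRP/Amplex Red system (50uM Amplex, 30 min, dark) reports pyruvate formed by GPT2. Enzyme reaction: 10ng/uL GPT2, 2mM L-alanine, 250uM a-KG, 30 min room temperature, pH 7.5; 50uM AOA control.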
IP6K1 inhibitor: inhibitors of human IP6K1; Q92551; IP6K1 kinase, ADP-Glo luminescence, 2 h; active compounds read low; activity change, % (series mostly up to about 58 µM); actives 0.81% (n = 140,000); in the data active = activity change below about -25%
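ADP-Glo luminescence measures ADP made by human IP6K1 during a 2 h RT reaction with ATP/IP6 (mix at 1.3 mM/130 uM); top library doses 57.5 and 19.1 uM final.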
IP6K1 conf: human IP6K1 inhibition, confirmatory | shares compounds with IP6K1 inhibitor | recombinant IP6K1 kinase, ADP-Glo luminescence, 2 h | Potency, µM (doses to about 49 µM), inactives show at the top dose activity change, negative = inhibition, usual class: inhibitors | actives 13% (n = 1,200); note: potency is the fitted concentration of half-maximal effect; nearly all actives have a fitted effect of over 65% in size
Active calls of the source: *; i = inactive; ? = inconclusive; nt = not tested or not shown; ! = repeats disagree; [ ] = another dose, or the depositor's remark. Compounds with a hit are over-represented: about 1% of the library has one in this group of screens. Unless noted, calls come from the whole dose curve; as a rule, active = well fitted curve in the direction sought with a large enough effect; inconclusive = small, poorly fitted or top-dose-only effect, or another doubt; inactive = no such curve, though single readings can be large; an effect the other way counts as inactive or inconclusive. Unless noted, % is set by controls: 0 for no effect and ±100 for the full control effect.

SMILES	SNCA expr inhib	HEK293 viab	GPT2 inh	IP6K1 inhibitor	IP6K1 conf
Cc1ncsc1CN1CCCCC1c1nc(CCOCC2CC2)no1 (configuration not stated)	-32.8%	1.5%	i	41.9	nt
Cc1[nH]c(C=C2C(=O)Nc3ccc(S(=O)(=O)Cc4c(Cl)cccc4Cl)cc32)c(C)c1C(=O)N1CCC[C@H]1CN1CCCC1	?	-17.0%	-0.5%	nt	-11.5%
Cn1cncc1C(N)(c1ccc(Cl)cc1)c1ccc2c(c1)c(-c1cccc(Cl)c1)cc(=O)n2C (configuration not stated)	nt	9.47µM*	i	-26.1*	?
CCN(CC)C(=O)c1ccc(Nc2nc(OCC3CCCCC3)c3[nH]cnc3n2)cc1	nt	-25.5%	i	-40.5*	10.3µM*
N#Cc1ccc(-c2cnc3[nH]cc(NC(=O)c4cccnc4)c3c2)cc1	nt	-16.6%	-5.8%	-27.7*	?
O=C(NCc1ccnc2[nH]ccc12)c1ccccc1	74.5%[87.6 µM]	-1.0%[87.6 µM]	i	1.5	nt
Cc1ccccc1OC(=O)c1nc(SCc2ccccc2F)ncc1Cl	2.8%	?	nt	-12.8	nt
O=C(c1ccccc1)N1CCCN(c2ccnc3ccnn23)CC1	1.6%[87.6 µM]	11.7%[87.6 µM]	-4.2%[88.5 µM]	-26.1*	12.9%
Cc1cc(SCc2sc(-c3ccc(C(F)(F)F)cc3)nc2C)ccc1OCC(=O)O	34.4%	3.6%	-3.9%	-29.2*	10.3µM*
Cc1ccc(-c2ncc(C(=O)N3CCC(Nc4ncccn4)CC3)c(=O)[nH]2)cc1	-18.9%	16.8%	0.3%	5.2	nt
O=C(CCCN1CCN(c2ccc(F)cc2)CC1)NC1c2ccccc2CSc2ccccc21 (configuration not stated)	22.4%	-3.5%	1.22µM*	27.8	nt
COc1ccc(CNC(=O)CCc2cn(Cc3cc(C)ccc3C)c3ccccc23)cc1OC	?	5.5%	nt	32.4	nt
CN1Cc2ncnc(NCCc3ccc(F)cc3)c2CN(c2ccc(Cl)cc2)C1=O	?	-26.2%	i	-29.1*	-6.7%
Cc1ccccc1Cn1cc(CCC(=O)NCc2cccc(Br)c2)c2ccccc21	-18.4%	?	nt	-29.4*	10.2%
CCn1c2ccccc2c2cc(CN3CCN(Cc4ccc(Br)cc4)CC3)ccc21	-10.6%	14.5%	nt	-58.0*	nt
Cc1ccc(F)cc1NC(=O)c1cc(-c2ccc[nH]2)n[nH]1	72.5%	-16.3%	i	9.7	?
CCOC(=O)[C@@H]1CN(C(=O)OCC(C)(C)C)[C@H]2c3ccccc3O[C@@H]12	nt	nt	nt	14.3	nt
CN(Cc1cccs1)c1nc(-c2ccccc2C(F)(F)F)nc2ccccc12	nt	nt	nt	nt	8.3%
COc1ccc(OC(=O)c2nc(SCc3ccc(C)cc3)ncc2Cl)cc1	6.1%	4.6%	nt	-28.2*	-2.7%
O=C(NCc1cccnc1)c1cc(-c2ccccc2F)cc2c1OCCN2Cc1cccnc1	-5.5%	?	?	-27.7*	?
CCOC(=O)[C@@H]1[C@@H](OC)C(=O)N(C(C)C)C12CCN(C(=O)c1cc3ccccc3s1)CC2	nt	nt	nt	13.3	nt
COc1cccc(-c2cc(C(=O)Nc3ccccc3F)c3cnn(C)c3n2)c1	nt	nt	nt	-3.0	nt
O=C(Nc1ccc(I)cc1)c1cc(-c2ccc[nH]2)n[nH]1	75.0%	-8.9%	i	-9.5	?
COc1ccc(-c2ccc(C(=O)NC(C)C)c(Cl)c2)nn1	nt	nt	nt	-10.6	nt
CC1=C[C@@H](CNC(=O)NC2CCCCC2)[C@H](C(C)C)C[C@H]1Cc1nc2c(C)cccc2[nH]1	-9.8%	-26.9%	-7.3%	8.2	nt
SMILES	SNCA expr inhib	HEK293 viab	GPT2 inh	IP6K1 inhibitor	IP6K1 conf
O=C(O)c1cccc(CN2C(=O)/C(=C(\c3ccccc3)c3ccc(Cl)cc3)c3ccccc32)c1	nt	-24.8%	i	-25.9*	20.6µM*
Cc1nn(-c2ccccc2)c2c1C(C1CC1)N(C1CN(C(=O)Cc3cccc(Cl)c3)C1)C2=O (configuration not stated)	nt	nt	nt	13.6	nt
Cc1nnsc1C(=O)Oc1ccc(Cl)cc1	-11.0%	5.9%	nt	-26.1*	-4.2%
O=C(NCc1ccc(F)cc1)c1ccc2nnc(C3CCCC3)n2c1	5.7%[87.6 µM]	-7.4%[87.6 µM]	i	-12.1	nt
N[C@H]1CCN2C(=O)c3cc(-c4ccc5c(c4)OCO5)ccc3NC(=O)[C@H]12	8.0%[87.6 µM]	-12.8%[87.6 µM]	-1.5%[88.5 µM]	-30.2*	-23.2%
CCOCCCNC(=O)C1CCCN(Cc2cccc(-c3cccs3)c2)C1 (configuration not stated)	nt	nt	nt	11.9	nt
COc1ccc(-c2ccccc2C(=O)N2CCC(NC(=O)c3ccc(C(F)(F)F)cc3)CC2)nn1	nt	nt	nt	-1.1	nt
Cc1oc2ncn(CC(C)C)c(=O)c2c1C(=O)NCCCN(Cc1ccccc1)C(C)C	20.6%	1.5%	nt	-28.9*	-2.9%
O=C(Cc1c[nH]c2ncc(-c3ccc(Cl)cc3)cc12)NCc1cccnc1	17.3%[87.6 µM]	4.3%[87.6 µM]	-5.3%[88.5 µM]	-25.4*	-25.3%
CC(C)CN(CCNC(=O)c1cn(C)c2ccc(S(=O)(=O)N3CCOCC3)cc2c1=O)CC(C)C	-23.5%	-9.8%	nt	11.3	nt
CCOC(=O)c1cccc(NC(=O)N2CC[C@@H](CC(=O)Nc3ccccc3)[C@@H](CC)C2)c1	3.2%	-6.2%	0.1%	7.6	nt
O=[N+]([O-])c1ccc(CNc2nc(NCc3cccc(C(F)(F)F)c3)nc3nc[nH]c23)cc1	nt	-3.4%	i	-75.1*	1.64µM*!
CN(C)C(=O)c1cc(-c2ccc(Cl)cc2)cn1C	58.5%	-6.7%	-5.0%	-33.3*	?
Brc1ccc(CN2CCC(c3nc4ccncc4[nH]3)C2)cc1 (configuration not stated)	-22.4%	2.0%	4.7%	-51.7*!	?
COc1ccccc1N1CCN(C(=O)c2c3c(nc4ccccc24)C(=O)N(C2CCCCC2)C3)CC1	17.8%	-8.4%	nt	-0.3	nt
COc1cccc(C(=O)N2CCN(c3nccc(Nc4ccccc4Cl)n3)CC2)c1	5.3%	-4.7%	i	12.9	nt
CCc1nc2nc(C)cc(Nc3cccc(C)c3C)n2n1	19.9%	-4.8%	nt	-32.7*	?
O=C(Cc1ccccc1)N1C[C@@H](CO)[C@@H]2Oc3ccc(Cl)cc3[C@@H]21	nt	nt	nt	16.3	nt
NC(=O)CCn1cc(CN(CCO)Cc2ccccc2F)c2ccccc21	3.3%	20.3%	-2.6%	3.6	nt
CCNc1ncc(C(=O)N2CCCC(Nc3ccc(OC)cc3)C2)cn1 (configuration not stated)	4.9%	11.3%	i	5.6	nt
CCN1Cc2cc(F)ccc2N(CC(O)Cc2ccccc2)CCC1=O (configuration not stated)	nt	nt	nt	1.2	nt
CC(C)c1ccc(CN2CCC3(CC2)COCCN3C(=O)OCc2ccccc2)cc1	1.1%[87.6 µM]	?	i	-2.0	nt
O=C1CCN(C[C@@H](O)COCc2ccccc2)c2ccccc2CN1C1CCCC1	nt	nt	nt	8.7	nt
NS(=O)(=O)c1ccc(Nc2nc(OCC3CCCCC3)c3[nH]cnc3n2)cc1	10.6%	?	i	-46.7*	4.11µM*
COc1ncccc1-c1cnc2[nH]cc(CC(N)=O)c2c1	68.6%[87.6 µM]	2.4%[87.6 µM]	4.3%[88.5 µM]	-29.2*	?
